Source: PubChem BioAssay AID1259354 (Paczesny and Yang Labs, IUPUI and University of Michigan, 2018)
Several values for one entry are separate records, joined by “and”; a condition that tells them apart may be missing. Equal values may be shown once. About 1,800 (2.3%) of roughly 78,000 compounds were called active. Roughly 27% stayed inconclusive and do not appear here. Cut-off read from the data, not from the text of the source: active = inhibition above about 30%; inconclusive = mostly about 10% to 28%; inactive = weaker than that. For the sample, actives were picked, then their nearest neighbours and some compounds at random.

Each compound was assayed against Interleukin-1 receptor-like 1 (Homo sapiens) (UniProt Q01638) (assay: blocks human ST2 binding to IL-33, primary screen, biochemical, AlphaLISA (AID 1259354)). Conditions: AlphaLISA ST2-Fc/biotin-IL-33 interaction, 1 h; at 17 µM, active compounds read high.
Sequence of Interleukin-1 receptor-like 1 (Homo sapiens) (Q01638 whole entry, looked up): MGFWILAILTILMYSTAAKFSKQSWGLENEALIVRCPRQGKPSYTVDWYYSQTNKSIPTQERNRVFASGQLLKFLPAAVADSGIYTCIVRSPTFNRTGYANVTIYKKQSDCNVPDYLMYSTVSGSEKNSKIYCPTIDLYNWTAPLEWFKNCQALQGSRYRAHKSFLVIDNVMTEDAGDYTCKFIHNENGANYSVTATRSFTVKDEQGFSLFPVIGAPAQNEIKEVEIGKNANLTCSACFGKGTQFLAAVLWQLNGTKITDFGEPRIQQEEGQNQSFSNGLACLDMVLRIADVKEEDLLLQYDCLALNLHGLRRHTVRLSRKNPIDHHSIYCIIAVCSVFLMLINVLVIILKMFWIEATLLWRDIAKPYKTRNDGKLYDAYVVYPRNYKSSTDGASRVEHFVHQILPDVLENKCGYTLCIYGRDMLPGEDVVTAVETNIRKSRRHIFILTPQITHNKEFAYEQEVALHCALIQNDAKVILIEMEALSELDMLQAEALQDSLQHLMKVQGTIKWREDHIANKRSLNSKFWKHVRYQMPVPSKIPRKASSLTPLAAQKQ
With `CC(c1cccs1)N(C)Cc1ccc(C#CC(C)(C)O)s1` (stereo unspecified) the inhibition was “inactive”. For `CC1CCN(c2ccc(C(=O)O)cc2[N+](=O)[O-])CC1`, the inhibition was “inactive”. In the case of `CS(=O)(=O)n1nnc2ccccc21`, the inhibition is reported as “inactive”. In the case of `CCC(C(=O)NCc1ccccc1Cl)c1ccccc1` (stereo unspecified), the inhibition is reported as “inactive”. `O=C(CCCn1cnnn1)N1CCOC(c2ccc(Cl)c(Cl)c2)C1` (stereo unspecified) was tested, and the inhibition was “inactive”. With `Cc1cccc(C)c1OCC(=O)Nc1ccc([N+](=O)[O-])cc1` the inhibition was “inactive”. In the case of `COc1ccc(Nc2ccn(-c3nc(-c4ccccc4)oc3-c3ccccc3)c(=O)n2)cc1`, the inhibition is reported as “inactive”. For `COc1cc(OC)cc(C(=O)Nc2cc(N3CCCS3(=O)=O)ccc2OC)c1`, the inhibition was “inactive”. With `O=C1CC(N2CCc3ccccc3C2)C(=O)N1c1ccc([N+](=O)[O-])cc1` (stereo unspecified) the inhibition was “inactive”. For `CCOc1ccc2[nH]c(C(=O)O)c(CCN)c2c1`, the inhibition was “inactive”. `CC(C)c1ccc(CNCCCN(C)C)cc1` was tested, and the inhibition was “inactive”. For `O=C(CN1CCN(Cc2cccc(Cl)c2)C1=O)N1CCCC1`, the inhibition was “inactive”. In the case of `O=C(CN1CCCCC1)N1c2ccccc2Sc2ccc(C(F)(F)F)cc21`, the inhibition is reported as “inactive”. With `Cc1nn(C(=O)/C=C/c2ccccc2)c(C)c1Sc1ccccc1` the inhibition was 39% (active). For `CCc1ccc(S(=O)(=O)N=C2C=C(Br)C(=O)c3ccccc32)cc1`, the inhibition was 36% (active). For `CN(C)CCCN1C(=O)C(=O)C(=C(O)c2ccc(F)cc2)C1c1ccncc1` (stereo unspecified), the inhibition was “inactive”. With `O=C(Nc1cccc(OCc2cc(=O)n3cc(Cl)ccc3n2)c1)c1cccs1` the inhibition was “inactive”. In the case of `Cn1c(=O)c2c(nc(N3CCCCCC3)n2CC(O)COc2ccc(Cl)cc2)n(C)c1=O` (stereo unspecified), the inhibition is reported as “inactive”. With `CC1CCc2nc(NC(=O)c3ccc(S(=O)(=O)N4CCc5ccccc54)cc3)sc2C1` (stereo unspecified) the inhibition was 30% (active). With `CCOc1ccc(NC(=O)C2CCN(S(=O)(=O)c3ccc(OC)c(OC)c3)CC2)cc1` the inhibition was “inactive”. With `O=[N+]([O-])c1cccc(-c2noc([C@@H]3C[C@@H](O)CN3Cc3ccc(C(F)(F)F)cc3)n2)c1` the inhibition was “inactive”. With `CN(Cc1ccccc1)C(=O)C1(S(=O)(=O)c2ccc(Cl)cc2)CC1` the inhibition was “inactive”. With `CSCc1nnc(NC(=O)c2ccc(S(=O)(=O)N3CCCc4ccccc43)cc2)o1` the inhibition was “inactive”. For `O=C(CN1C(=O)/C(=C\c2ccc(C(F)(F)F)cc2)Sc2ccccc21)NCc1ccco1`, the inhibition was 32% (active). With `CN1CCN(C(=O)c2ccnc(-c3cc(N)nc4[nH]ccc34)c2)CC1` the inhibition was 30% (active). In the case of `Cc1cc(NCCN2CCCCCC2)n2c(nc3ccccc32)c1C#N`, the inhibition is reported as 45% (active). In the case of `OCCNc1c(F)c(F)nc(N2CCOCC2)c1F`, the inhibition is reported as “inactive”. For `Cc1cccc(OCC(=O)Nc2cc(C(F)(F)F)ccc2Cl)c1`, the inhibition was “inactive”. With `CCOc1ccc(-c2cc(C)n3nc(C(=O)OC)cc3n2)cc1` the inhibition was “inactive”. `O=C(NC[C@H]1O[C@@H](CO)[C@@H](O)[C@H]1N1CCc2ccccc2C1)Nc1ccccc1` was tested, and the inhibition was “inactive”. `O=C(CN1C(=O)CC(c2ccccc2)Sc2ccccc21)NCc1ccco1` (stereo unspecified) was tested, and the inhibition was “inactive”. `N#Cc1c(-n2ncnc2-c2ccccc2)sc2c1CCCC2` was tested, and the inhibition was 31% (active). In the case of `Clc1ccc(OCCN2CCCCCC2)cc1`, the inhibition is reported as “inactive”. In the case of `COc1ccc(CC(=O)Nc2ccc(-c3nnc(-c4ccccc4)o3)cc2)cc1`, the inhibition is reported as “inactive”. For `Cc1ccc2ncc(NC(=O)c3cccs3)c(=O)n2c1`, the inhibition was 83% (active). With `O=[N+]([O-])c1ccccc1S(=O)(=O)Nc1cccc2cccnc12` the inhibition was 33% (active). `O=C(CSCc1ccccc1)Nc1c(-c2ccc(F)cc2)nc2ccccn12` was tested, and the inhibition was “inactive”. In the case of `COc1ccc(C(=O)Nc2c3c(nn2-c2ccc(F)cc2)CS(=O)C3)c(OC)c1` (stereo unspecified), the inhibition is reported as “inactive”. In the case of `O=C1CCCN1C1CCN(Cc2nnc(C3CC3)o2)CC1`, the inhibition is reported as “inactive”. In the case of `CCOc1ccc2c(=O)c(Oc3ccc(F)cc3)c(C)oc2c1`, the inhibition is reported as “inactive”. In the case of `C=CCn1c(=O)c2c(nc3n2CCN3c2ccc(C)cc2)n(C)c1=O`, the inhibition is reported as “inactive”. For `O=[N+]([O-])c1ccc(O)c(C=Nc2ccc3oc(-c4ccccc4)nc3c2)c1`, the inhibition was “inactive”. In the case of `Cc1cccc(OCC(=O)Nc2ccc(-c3nc4ncccc4o3)cc2)c1`, the inhibition is reported as “inactive”. In the case of `COc1cccc(N2CCN(Cc3cccs3)CC2)c1`, the inhibition is reported as “inactive”. For `O=C(Nc1ccc([N+](=O)[O-])cc1Br)c1ccncc1`, the inhibition was “inactive”. With `CC1=Nc2c(ccc3cccnc23)C1(C)C` the inhibition was 36% (active). With `COc1ccc(N=Cc2c(O)n(-c3ccccc3C)c(=O)c3ccccc23)cc1` the inhibition was 48% (active). `N#Cc1c(-n2ncnc2-c2ccc3c(c2)OCO3)sc2c1CCCC2` was tested, and the inhibition was 47% (active). `N#Cc1c(N2CCCCCC2)ncc2cc3ccccc3nc12` was tested, and the inhibition was 37% (active). For `C=CCn1c(-c2ccccc2)csc1=Nc1ccc(O)cc1`, the inhibition was 53% (active) and 41% (active). For `O=C(c1ccco1)N1CCN(c2ccc([N+](=O)[O-])cc2)CC1`, the inhibition was “inactive”. In the case of `CCN(CC)S(=O)(=O)c1ccc(OC)c(NC(=O)c2cc(OC)c(OC)c(OC)c2)c1`, the inhibition is reported as “inactive”. In the case of `Cc1ccc(NC(=O)CNCCOc2ccccc2)c(C)c1`, the inhibition is reported as “inactive”. In the case of `Nc1nonc1-n1nnc(CN2CCCCC2)c1CN1CCCCC1`, the inhibition is reported as “inactive”. For `O=C(CN1C(=O)/C(=C\c2ccc(C(F)(F)F)cc2)Sc2ccccc21)NCC1CCCO1` (stereo unspecified), the inhibition was 30% (active). With `C/C(=C/c1nsc(Nc2ccc(Cl)cc2)n1)NC1CC(C)(C)NC(C)(C)C1` the inhibition was “inactive”. For `O=C(c1cccc(-c2ncc[nH]2)c1)N1Cc2cnn(CCO)c2C1`, the inhibition was “inactive”. In the case of `c1ccc(-c2csc3ncnc(N4CCCCC4)c23)cc1`, the inhibition is reported as “inactive”. In the case of `N/C(=N/OC(=O)c1ccc2c(c1)OCO2)c1ccc(Cl)cc1`, the inhibition is reported as “inactive”. `O=C1CC2(CCCCC2)Oc2ccc(OCC(=O)N3CCOCC3)cc21` was tested, and the inhibition was “inactive”. In the case of `CCN1CC(NC2CCN(c3ccc(OC)cc3)CC2)CC1=O` (stereo unspecified), the inhibition is reported as “inactive”. For `C[C@@H](NC(=O)C1=C[C@@H](NC(=O)CS(=O)(=O)c2ccccc2)[C@@H](O)[C@H](O)C1)C(N)=O`, the inhibition was “inactive”. `N#C/C(=C\c1cccc(F)c1)c1nc(-c2ccc3c(c2)OCO3)cs1` was tested, and the inhibition was “inactive”. With `CN1CCN(CCCNC(=O)COc2ccc3c(c2)C(=O)CC(C)(C)O3)CC1` the inhibition was “inactive”. For `CC(C)N(C(=O)Cn1c(Cl)nc2c1c(=O)n(C)c(=O)n2C)c1ccccc1`, the inhibition was “inactive”. With `COc1ccc(C2C(C(=O)N3CCC(C)CC3)c3cc(OC)c(OC)cc3C(=O)N2C)cc1` (stereo unspecified) the inhibition was “inactive”. In the case of `Fc1cccc(Cl)c1C1CC(c2ccccc2)Nc2ncnn21` (stereo unspecified), the inhibition is reported as “inactive”. In the case of `CC(=O)Nc1nonc1N1C(=N)S/C(=C\c2ccc(-c3cccc(F)c3)o2)C1=O`, the inhibition is reported as “inactive”. For `CCn1c(C)csc1=Nc1cccc(C(F)(F)F)c1`, the inhibition was “inactive”. With `CC1CC(C)CN(C2CC(=O)N(c3ccc(Br)cc3Br)C2=O)C1` (stereo unspecified) the inhibition was “inactive”. For `COc1ccccc1C(=O)N/C(=C/c1ccc2c(c1)OCO2)C(=O)Nc1cccc(C(=O)O)c1`, the inhibition was 39% (active). With `CCC(=O)Nc1ccc(Nc2nc(C)cc(Nc3ccc(OC)cc3)n2)cc1` the inhibition was “inactive”. In the case of `COc1ccc2nc(NC(=O)Cc3c(C(=O)O)n(C)c4ccccc34)sc2c1`, the inhibition is reported as “inactive”. `CC1(c2ccccc2NC(=O)c2ccc([N+](=O)[O-])cc2)CC1` was tested, and the inhibition was 30% (active). `COc1ccc(-c2cnc(N)cn2)cc1C` was tested, and the inhibition was “inactive”. With `Cc1ccccc1CC1(C(=O)O)CCCN(c2cc(C3CC3)ncn2)C1` (stereo unspecified) the inhibition was “inactive”. `Fc1cccc(N2N=C(/C=C/c3cccs3)CC2c2cccs2)c1` (stereo unspecified) was tested, and the inhibition was 32% (active). In the case of `COc1ccc(/C=C2\C(=O)N(c3ccc(Cl)c(C(=O)O)c3)N=C2C)cc1Br`, the inhibition is reported as 72% (active). With `O=c1oc2ccccc2c(O)c1C=Nc1ccc(I)cc1` the inhibition was “inactive”. In the case of `COc1cc2c(C(=O)N3CCCC3)cn(C)c(=O)c2cc1OC`, the inhibition is reported as “inactive”. For `O=C1N=C(N2CCOCC2)S/C1=C/c1ccc(F)cc1`, the inhibition was “inactive”. For `CC(C)c1ccc(NC2CCCN(C(=O)CCc3nc(-c4ccccc4)no3)C2)cc1` (stereo unspecified), the inhibition was “inactive”. In the case of `Fc1ccccc1CSc1nnc2c(n1)OC(c1cccnc1)Nc1ccccc1-2` (stereo unspecified), the inhibition is reported as “inactive”. With `Cc1cccc(C(CC(=O)N2CCOCC2)c2ccccc2)c1O` (stereo unspecified) the inhibition was “inactive”. In the case of `Cc1cccc(NC(=O)c2ccc([N+](=O)[O-])o2)c1`, the inhibition is reported as 42% (active). In the case of `CC(CN1CCC(C(N)=O)CC1)c1ccccc1` (stereo unspecified), the inhibition is reported as “inactive”. For `CCCc1n[nH]c(=O)n1-c1ccccc1Cl`, the inhibition was “inactive”. `CC1CCCC(NC(=O)C2CCCN(S(=O)(=O)c3cnc[nH]3)C2)C1C` (stereo unspecified) was tested, and the inhibition was “inactive”. For `O=C(Cn1nc(-c2ccccc2)ccc1=O)NCCN1CCOCC1`, the inhibition was “inactive”. `COc1ccc(C(=O)NC(Nc2ccccc2Cl)C(Cl)(Cl)Cl)cc1` (stereo unspecified) was tested, and the inhibition was “inactive”. In the case of `N#Cc1c(-c2ccccc2)cc(-c2ccccc2)nc1SCC(=O)O`, the inhibition is reported as “inactive”. With `COc1ccccc1OCCNC(=O)c1ccccc1O` the inhibition was “inactive”. With `CSCCC(NS(=O)(=O)c1cccc2nsnc12)C(=O)O` (stereo unspecified) the inhibition was “inactive”. In the case of `Cc1ccc(-n2c(SCC(=O)Nc3ccccc3C(F)(F)F)nc3c(c2=O)SCC3)cc1`, the inhibition is reported as “inactive”. With `O=C(Nc1ccccc1)/C(=C/c1ccc2c(c1)OCO2)NC(=O)c1ccc(Br)o1` the inhibition was “inactive”. `O=C(CCCc1ccccc1)NC1CCCCC1` was tested, and the inhibition was “inactive”. `Cn1c(=O)c2c(nc(Cl)n2CC(=O)NC(C)(C)C)n(C)c1=O` was tested, and the inhibition was “inactive”. In the case of `CC(C)c1ccc(C(=O)NC2CC2)cc1`, the inhibition is reported as “inactive”. For `O=C(C(NS(=O)(=O)c1cccs1)c1ccccc1)N1CCc2ccccc21` (stereo unspecified), the inhibition was “inactive”. With `O=C(COc1cccc([N+](=O)[O-])c1)Nc1ccc(-c2nnc(-c3ccco3)o2)cc1` the inhibition was 45% (active). For `COc1ccc(-c2nc3s/c(=C\C4=Cc5ccccc5OC4C)c(=O)n3n2)cc1` (stereo unspecified), the inhibition was “inactive”. In the case of `Cc1ccc(CNC(=O)c2ccc3nc4sc5c(c4c(=O)n3c2)CCCC5)cc1`, the inhibition is reported as “inactive”. For `O=C1C(Nc2ccc(O)cc2)=C(n2nnc3ccccc32)C(=O)c2ccccc21`, the inhibition was 47% (active). `CCc1nc(C)ccc1OCC(=O)N1CCC2(CN(C)C(=O)O2)C1` (stereo unspecified) was tested, and the inhibition was 30% (active). With `COc1ccc2cc(-c3ccccc3NC(=O)CN)ccc2c1` the inhibition was “inactive”. For `O=C1NN=C(c2ccccc2)/C1=C/c1ccc(-c2ccc(Cl)cc2)o1`, the inhibition was 49% (active).
